Many of the other results were omitted from the sample, so hits are more common in it than they were.
Mtb RmlCD inh = M. tuberculosis RmlC/RmlD inhibition. RmlC+RmlD coupled enzyme assay, percent inhibition; primary screen in compound mixtures. AID 1533. 160,000 compounds, 0.03% hits. inhibition, % at 3.6 µM; in the data active = inhibition mostly above about 34%, no sharp cut-off
Target sequence (P9WH09 whole entry, looked up): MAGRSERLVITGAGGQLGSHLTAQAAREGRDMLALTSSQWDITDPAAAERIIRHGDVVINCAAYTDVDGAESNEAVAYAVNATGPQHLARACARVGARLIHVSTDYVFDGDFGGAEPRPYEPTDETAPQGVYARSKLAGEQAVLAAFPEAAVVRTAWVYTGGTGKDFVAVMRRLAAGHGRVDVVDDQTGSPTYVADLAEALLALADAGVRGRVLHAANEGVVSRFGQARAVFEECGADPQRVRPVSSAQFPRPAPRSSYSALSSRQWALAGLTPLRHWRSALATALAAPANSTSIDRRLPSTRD
Target sequence (P9WH11 whole entry, looked up): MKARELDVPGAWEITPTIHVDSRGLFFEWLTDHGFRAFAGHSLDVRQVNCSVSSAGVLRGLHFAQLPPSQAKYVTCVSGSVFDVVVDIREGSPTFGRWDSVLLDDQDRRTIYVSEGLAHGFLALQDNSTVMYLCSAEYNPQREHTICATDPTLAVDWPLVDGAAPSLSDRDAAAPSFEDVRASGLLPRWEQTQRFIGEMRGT
A number is an active result.

Results for CCC(C)NS(=O)(=O)c1ccc(OC)c(Cl)c1Cl (centres undefined) ?
Mtb RmlCD inh: inactive

How did CCNC(=O)c1cc2c(=O)n3cccc(C)c3nc2n(Cc2ccc(C)cc2)c1=N do in these assays?
Mtb RmlCD inh: 56.5

Results for S=C(Nc1ccc2[nH]ccc2c1)NC1CCCCC1 ?
Mtb RmlCD inh: inactive

Results for c1ccc(COc2ccc(-c3csnn3)cc2)cc1 ?
Mtb RmlCD inh: inactive

Results for CNC(=O)c1cc2c(s1)-c1ccccc1CC2 ?
Mtb RmlCD inh: 56.9

How did CCc1nnc(SCC(=O)Nc2ccccc2Cl)nc1CC do in these assays?
Mtb RmlCD inh: inactive

Results for Cc1ccc(C(=O)NNc2cc(=O)n(C)c(=O)n2C)cc1C ?
Mtb RmlCD inh: inactive

Results for Nc1ccc(-c2nc3ccccc3[nH]2)cc1 ?
Mtb RmlCD inh: inactive

Results for CNC(=O)c1cc(C)c(-c2ccccc2)s1 ?
Mtb RmlCD inh: inactive

How did CC(=O)Nc1c(-c2ccc(F)cc2)nc2ccccn12 do in these assays?
Mtb RmlCD inh: inactive

How did CC(C)Oc1ccc2c3c(c(=O)oc2c1)CCC3 do in these assays?
Mtb RmlCD inh: inactive

Results for Cc1ccc2nc(NC(=O)CSc3nncc(=O)n3N)sc2c1 ?
Mtb RmlCD inh: inactive

Results for Clc1ccc(-c2cn3nc4c(nc3n2)CCCC4)cc1 ?
Mtb RmlCD inh: inactive

Results for CCC(=O)Nc1ccc(Cl)c(NC(=O)c2c(OC)cccc2OC)c1 ?
Mtb RmlCD inh: inactive

What do the screens show for `CCOC(=O)c1sc(NC(=O)c2ccccc2OCC)nc1C`?
Mtb RmlCD inh: inactive

How did CCN(CC)S(=O)(=O)c1ccc(OC)c(NS(=O)(=O)c2cccc(C(=O)O)c2)c1 do in these assays?
Mtb RmlCD inh: inactive

What do the screens show for `O=C(N/N=C/c1ccc(F)c(F)c1)c1cc2c(s1)-c1ccccc1CC2`?
Mtb RmlCD inh: inactive

How did COCCn1c(=N)c(C(=O)NCCc2ccc(OC)cc2)cc2c(=O)n3cccc(C)c3nc21 do in these assays?
Mtb RmlCD inh: inactive

What do the screens show for `CCc1ccc(-c2cn3c(n2)SCC3)cc1`?
Mtb RmlCD inh: inactive

What do the screens show for `Cc1ccc(S(=O)(=O)NC(CC(C)C)C(=O)Oc2ccc3c4c(c(=O)oc3c2)CCC4)cc1` (centres undefined)?
Mtb RmlCD inh: inactive

How did CC[C@@H](NS(=O)(=O)c1ccc(C)cc1)C(=O)Oc1ccc2c3c(c(=O)oc2c1)CCC3 do in these assays?
Mtb RmlCD inh: 45.5

Results for CNC(=O)COC(=O)c1cc(-c2ccco2)nc2ccccc12 ?
Mtb RmlCD inh: 37.1

How did O=C(NCC1CCCO1)c1coc2nc3ccccc3nc12 (centres undefined) do in these assays?
Mtb RmlCD inh: inactive

Results for Cc1nc2ccccc2c(=O)n1NC(=O)c1c(O)c2c(n(CC(C)C)c1=O)CCCC2 ?
Mtb RmlCD inh: inactive

Results for CCOC(=O)c1sc(Nc2ccc(F)cc2)nc1C ?
Mtb RmlCD inh: inactive

What do the screens show for `Fc1ccc(-c2nc3ccccc3[nH]2)cc1`?
Mtb RmlCD inh: inactive

How did Nc1ccc(C(=O)Nc2ccc(NC(=O)c3ccco3)c(O)c2)cc1 do in these assays?
Mtb RmlCD inh: inactive

Results for Cc1ccccc1NC(=O)c1ccc(NC(=O)C2CC(=O)OC23CCCCC3)cc1 (centres undefined) ?
Mtb RmlCD inh: inactive

How did CC(C)Cn1c2c(c(O)c(C(=O)Nc3nc4ccccc4s3)c1=O)CCCC2 do in these assays?
Mtb RmlCD inh: 82.1

What do the screens show for `O=C(Nc1ccccc1)N1CCCC1c1cccs1` (centres undefined)?
Mtb RmlCD inh: inactive

Results for C#CCOCCOCCOCCNc1nc(N2CCN(C(=O)[C@H](CCCCN)n3cc(C(N)COC(=O)C(F)(F)F)nn3)CC2)nc(N2CCN(C(=O)[C@H](CCCCN)n3cc(C(N)CC(C)C)nn3)CC2)n1 (some centres undefined) ?
Mtb RmlCD inh: inactive

What do the screens show for `CCc1ccc(-c2cn3nc(-c4ccccc4)cnc3n2)cc1`?
Mtb RmlCD inh: 70.3

What do the screens show for `CC1c2ccccc2N(NC(=O)Cc2ccccc2)C1C` (centres undefined)?
Mtb RmlCD inh: inactive

What do the screens show for `Cc1ccc(CN2CCN(C(=O)c3ccncc3)CC2)cc1`?
Mtb RmlCD inh: inactive

What do the screens show for `Cn1c(=O)cc(OCC(=O)NCc2cccs2)c2ccccc21`?
Mtb RmlCD inh: inactive

Results for COC(C(=O)Nc1ccc(S(=O)(=O)Nc2cccc3ccccc23)cc1)c1ccccc1 (centres undefined) ?
Mtb RmlCD inh: inactive

What do the screens show for `CCC(NC(=O)OC(C)(C)C)C(=O)Oc1ccc2c3c(c(=O)oc2c1)CCC3` (centres undefined)?
Mtb RmlCD inh: inactive

How did COc1ccc(N2C(=O)C(CN3CCN(C)CC3)C2c2ccccc2)cc1 (centres undefined) do in these assays?
Mtb RmlCD inh: inactive

How did O=C(O)c1cnn2c(-c3ccc(F)cc3)ccnc12 do in these assays?
Mtb RmlCD inh: inactive

Results for CCn1c(SCC(=O)Nc2c(C)n(C)n(-c3ccccc3)c2=O)nc2c1c(=O)n(C)c(=O)n2C ?
Mtb RmlCD inh: inactive

How did CCCn1c2c(c(O)c(C(=O)Nc3nc4ccccc4s3)c1=O)CCCC2 do in these assays?
Mtb RmlCD inh: inactive

Results for COC(CNC(=O)c1coc2nc3ccccc3nc12)OC ?
Mtb RmlCD inh: 73.9

Results for CCOC(=O)c1sc(Nc2nc3c(OC)cccc3s2)nc1C ?
Mtb RmlCD inh: 73.8

Results for O=C(O)c1ccc(-c2nc3ccccc3[nH]2)cc1 ?
Mtb RmlCD inh: 95.3

How did O=C(NNC(=O)c1cc(-c2ccco2)nc2ccccc12)c1ccccc1 do in these assays?
Mtb RmlCD inh: inactive

How did COC(CNC(=O)c1ccc2nc(-c3ccccc3)c(-c3ccccc3)nc2c1)OC do in these assays?
Mtb RmlCD inh: inactive

Results for O=[N+]([O-])c1cccc(-c2noc(-c3ccco3)n2)c1 ?
Mtb RmlCD inh: inactive

What do the screens show for `Cc1nc2ccccc2c2c1C(=O)NC2=O`?
Mtb RmlCD inh: inactive

Results for CC1(c2ccc(Cl)cc2)NC(=O)CS1 (centres undefined) ?
Mtb RmlCD inh: inactive

What do the screens show for `CC(OC(=O)c1ccc(Cl)c(S(=O)(=O)Nc2ccc(F)cc2)c1)C(=O)NC(N)=O` (centres undefined)?
Mtb RmlCD inh: inactive

What do the screens show for `Cc1ccnc(NS(=O)(=O)c2ccc(NS(C)(=O)=O)cc2)n1`?
Mtb RmlCD inh: inactive

How did CCOC(=O)C1CCN(C(=O)c2ccc(N(C)S(=O)(=O)c3ccc(OC)cc3)cc2)CC1 do in these assays?
Mtb RmlCD inh: inactive

What do the screens show for `O=C(NCc1ccc(F)cc1)C(C(=O)NCc1ccc(F)cc1)c1ncc(C(F)(F)F)cc1Cl`?
Mtb RmlCD inh: inactive

What do the screens show for `O=C(COC(=O)C1CCN(S(=O)(=O)c2ccc3c(c2)OCCO3)CC1)Nc1cc(C(F)(F)F)ccc1Cl`?
Mtb RmlCD inh: inactive

What do the screens show for `CCC(C)C(NC(=O)C(C)NC(=O)CNC(=O)OC(C)(C)C)C(N)=O` (centres undefined)?
Mtb RmlCD inh: inactive

Results for Cc1onc(-c2c(F)cccc2Cl)c1C(=O)O/N=C(\N)c1ccc([N+](=O)[O-])o1 ?
Mtb RmlCD inh: inactive

What do the screens show for `O=C(Oc1ccc2c3c(c(=O)oc2c1)CCCC3)c1ccco1`?
Mtb RmlCD inh: inactive

What do the screens show for `CCc1cccc2c(-c3csc(=NC)n3C)c[nH]c12`?
Mtb RmlCD inh: inactive

Results for CCN(CC)C(=O)COC(=O)c1cc(-c2ccco2)nc2ccccc12 ?
Mtb RmlCD inh: inactive

How did Cc1cccn2c(=O)c3cc(C(=O)NC(C)C)c(=N)n(Cc4ccncc4)c3nc12 do in these assays?
Mtb RmlCD inh: inactive

What do the screens show for `CC(C)CC(C(=O)Oc1ccc2c3c(c(=O)oc2c1)CCC3)N1C(=O)c2ccccc2C1=O` (centres undefined)?
Mtb RmlCD inh: 54.5
